Reference: PubChem BioAssay AID693 (University of Pittsburgh Molecular Library Screening Center, 2007)
The campaign covered roughly 97,000 compounds. About 130 (0.13%) were called active. The entries come from a sample that favours actives as a whole. Values without a mark were called inactive. Cut-off read from the data, not from the text of the source: active = inhibition above about 34% (passing the limit was not always enough); inactive = the rest.

These molecules were tested against Serine/threonine-protein kinase PLK1 (Homo sapiens) (UniProt P53350) (assay: Plk1 polo box domain binding inhibitors, primary screen, biochemical, fluorescence polarization (AID 693)). Details: Plk1 PBD phosphopeptide binding, active compounds read high,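 tested at about 20 µM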.
Chain of Serine/threonine-protein kinase PLK1 (Homo sapiens) (P53350 whole entry, looked up, the tested form may be a part): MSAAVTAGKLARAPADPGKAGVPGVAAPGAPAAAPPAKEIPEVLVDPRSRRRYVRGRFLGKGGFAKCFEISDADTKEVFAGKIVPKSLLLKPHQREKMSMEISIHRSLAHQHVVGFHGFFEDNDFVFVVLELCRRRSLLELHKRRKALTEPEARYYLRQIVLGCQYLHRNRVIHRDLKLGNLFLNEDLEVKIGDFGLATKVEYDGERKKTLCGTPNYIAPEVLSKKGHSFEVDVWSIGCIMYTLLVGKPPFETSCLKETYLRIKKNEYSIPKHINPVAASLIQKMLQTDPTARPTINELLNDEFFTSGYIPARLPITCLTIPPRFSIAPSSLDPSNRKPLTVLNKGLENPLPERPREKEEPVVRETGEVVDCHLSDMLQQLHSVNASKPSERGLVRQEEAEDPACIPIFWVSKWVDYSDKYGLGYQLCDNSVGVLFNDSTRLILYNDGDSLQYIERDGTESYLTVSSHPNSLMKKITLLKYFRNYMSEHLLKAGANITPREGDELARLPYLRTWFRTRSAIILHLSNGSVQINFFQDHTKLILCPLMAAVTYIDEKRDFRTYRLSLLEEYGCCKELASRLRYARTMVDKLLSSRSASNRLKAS
For `COC(=O)c1c(-c2cccs2)csc1NC(=O)CSc1ncnc2sc(C)c(C)c12`, the inhibition was -2.76%.
For `CCOC(=O)c1sc2nc(SC)nc(-c3ccccc3)c2c1N`, the inhibition was -9.12%.
In the case of `Cc1nc2ccccc2c(-c2ccccc2)c1C(=O)c1ccccc1`, the inhibition is reported as -0.63%.
`Cc1cc2nnc(SCC(=O)N3CCN(c4ccccc4)CC3)n2c(N)n1` showed an inhibition of -15.4%.
For `COc1ccc2c(Cl)c(C(=O)NCc3ccco3)sc2c1`, the inhibition was -10.8%.
`C/C(=N\NC(=O)Cc1ccc(Cl)cc1)c1ccccn1` was tested, and the inhibition was 4.4%.
`N#Cc1ccsc1NC(=O)CN1CCCCC1` gave an inhibition of -12.8%.
Work on `Cn1c(Cc2cccc3ccccc23)nnc1SCC(=O)N1CCN(c2cccc(Cl)c2)CC1` yielded an inhibition of 23.1%.
Molecule `Cc1csc2ncc(C(=O)N(Cc3ccccc3)c3ccccn3)c(=O)n12` has an inhibition of -14.3%.
`Cc1nn(CCOc2ccccc2)c(=O)n1-c1ccccc1F` showed an inhibition of 8.4%.
For `COc1ccccc1C(=O)Nc1ccc(NC(=O)c2ccco2)c(C)c1`, the inhibition was -21.6%.
For `COc1ccc(Nc2oc(-c3ccccc3Cl)nc2C#N)cc1`, the inhibition was 42.4% (active).
`O=[N+]([O-])c1ccc(NCCCN2CCOCC2)c(Cl)c1` gave an inhibition of -38.6%.
For `CN(C)c1ccnc(Oc2ccc(F)cc2)c1C#N`, the inhibition was -3.95%.
In the case of `COc1ccc(-c2nn(-c3ccccc3)cc2C(=O)Nc2nccs2)cc1OC`, the inhibition is reported as 3.37%.
With `Cc1ccc(OC(=O)c2ccccc2C(=O)OCC(F)(F)C(F)F)cc1` the inhibition was -16.7%.
For `Cc1cccc(CCNS(=O)(=O)c2ccc(S(=O)(=O)NC3CCCC3)cc2)c1`, the inhibition was -16.4%.
Work on `COc1ccc(C2=NOC3(CC(=O)N(c4ccc(C)cc4)C3=O)C2)cc1` (configuration not stated) yielded an inhibition of 13.3%.
`O=C(COC(=O)c1ccccc1SCC(=O)NC1CCCCC1)NC1CCCCC1` showed an inhibition of 45.4%.
Work on `CC(C)(C)NS(=O)(=O)c1ccc(NC(=O)NC2CCCCC2)cc1` yielded an inhibition of -21.3%.
For `CCC(=O)c1c[nH]c(C(=O)NCC2CCCO2)c1` (configuration not stated), the inhibition was 8.77%.
In the case of `CCCn1nnnc1NC(=O)COc1ccc(Cl)cc1C`, the inhibition is reported as 12.8%.
In the case of `Cc1ccc(NC(=O)N2CCC(O)(c3cccnc3)CC2)cc1`, the inhibition is reported as 2.21%.
With `O=C(CCn1c(SCC(=O)c2ccccc2)nc2ccccc2c1=O)NCc1ccc(F)cc1` the inhibition was 4.81%.
Molecule `COc1cc(C(=O)OC(C)C(=O)NCC2CCCCC2)cc(NC(=O)c2ccco2)c1OC` (configuration not stated) has an inhibition of 2.04%.
`O=C(Nc1ccc2sc3ccccc3c(=O)c2c1)c1ccccc1Cl` showed an inhibition of 6.33%.
For `CCC(C)(C)c1ccc(Oc2ccc(NC(=O)COC(=O)C3=COCCO3)cc2)cc1`, the inhibition was 1.77%.
`Cc1nn(Cc2ccccc2)c2c1C(c1ccccc1)C(C#N)=C(N)O2` (configuration not stated) was tested, and the inhibition was 17%.
Work on `O=C(Nc1ccccc1-c1nnn(CC(=O)N2CCCc3ccccc32)n1)c1cccc(Cl)c1` yielded an inhibition of -7.34%.
`COc1ccc(NC(=O)Cn2c(=O)n(Cc3ccco3)c(=O)c3ccccc32)cc1` showed an inhibition of 10.4%.
`CCc1ccc2nc3sc(C(=O)Nc4nnc(CC)s4)c(N)c3cc2c1` gave an inhibition of -67.7%.
`Cc1noc(C)c1C(=O)N1CCOCC1` gave an inhibition of -11%.
Work on `Cc1nc(-c2ccccc2)sc1-c1nc(-c2ccccc2)ncc1S(=O)(=O)c1ccccc1` yielded an inhibition of -7.34%.
`Cn1cnc([N+](=O)[O-])c1Sc1ccccc1` showed an inhibition of -10.6%.
`CCCc1ccc(OCc2ccc(C(=O)N/N=C/c3cccc([N+](=O)[O-])c3)o2)c(OC)c1` was tested, and the inhibition was -2.94%.
In the case of `Cc1ccc(-n2nc(N)c3c(=O)oc(N(C)C)nc32)cc1`, the inhibition is reported as 13.8%.
With `Cc1ccc(NC(=O)Nc2ccc3oc(C)nc3c2)cc1` the inhibition was 8.59%.
`Cn1c(=O)n(C)c2cc(/C=N/NC(=O)c3cccc(Br)c3)ccc21` showed an inhibition of -16.4%.
Work on `O=C(CNS(=O)(=O)c1ccc(Br)s1)N1CCN(C(=O)c2ccco2)CC1` yielded an inhibition of -13%.
For `COc1ccc(N2CCN(C(=O)CNC(=O)c3ccc(C(C)(C)C)cc3)CC2)cc1`, the inhibition was -1.88%.
`O=C(Nc1cc2c3c(c1)C1CCCC1CN3CC1CCCC21)c1ccc([N+](=O)[O-])cc1` (configuration not stated) showed an inhibition of -24.1%.
`O=C1CC(C(F)(F)C(F)(F)C(F)(F)C(F)(F)F)=Nc2ccccc2N1` was tested, and the inhibition was 5.5%.
Molecule `O=S(=O)(NCC1OCCc2ccccc21)c1ccccc1` (configuration not stated) has an inhibition of -4.11%.
`O=C(NCCOc1ccccc1)c1ccccc1` gave an inhibition of -20.9%.
Work on `COCCOC(=O)c1sc(=S)n(CCOC)c1N` yielded an inhibition of -9.37%.
For `COc1cc(OC)c(/C=N/NC(=O)c2ccc([N+](=O)[O-])cc2)cc1Br`, the inhibition was -6.93%.
`O=C(c1ccc(Cl)cc1)c1cnc(Nc2ccccc2)s1` showed an inhibition of -14.3%.
Work on `CC1CCN(C(=O)c2cc3nc(C4CC4)cc(C(F)(F)F)n3n2)CC1` yielded an inhibition of -4.74%.
For `CCOC(=O)CNC(=O)CSc1nc2cccnc2n1CC`, the inhibition was 7.16%.
In the case of `COc1ccc(C)cc1NC(=O)CCC(=O)Nc1nnc(C(F)(F)F)s1`, the inhibition is reported as 19%.
`Cc1ccccc1NC(=S)Nc1cccc([N+](=O)[O-])c1` gave an inhibition of 34.5%.
For `O=C(COc1ccc(Cl)cc1)NCCC1=CCCCC1`, the inhibition was 14.2%.
`CCOc1cc2[nH]c(=S)n(CCN3CCCCC3C)c(=O)c2cc1OCC` (configuration not stated) showed an inhibition of -2%.
In the case of `CC(=NCc1ccco1)c1c(C(F)(F)F)[nH]n(-c2nc3ccccc3s2)c1=O`, the inhibition is reported as 9.65%.
Work on `CC(C)(C)NS(=O)(=O)CC12CCC(CC1=O)C2(C)C` (configuration not stated) yielded an inhibition of -2.53%.
`N#C/C(=C(\O)CCl)c1nnc2n1CCCCC2` was tested, and the inhibition was -0.62%.
`Oc1ccc2ccc3cccc[n+]3c2c1` was tested, and the inhibition was 61.2% (active).
`O=C(Cn1cc(-c2nnnn2-c2ccc(Cl)cc2)c(=O)c2ccccc21)c1ccccc1` gave an inhibition of 6.2%.
`O=C(Cc1ccc(S(=O)(=O)N2CCCC2)s1)NC1CCCCCC1` was tested, and the inhibition was -9.65%.
`O=C(N/N=C/c1ccc(O)cc1)/C(=C/c1ccc([N+](=O)[O-])cc1)NC(=O)c1ccccc1` gave an inhibition of -6.05%.
In the case of `O=C(O)C1CC=CCC1C(=O)Nc1ccccc1C(=O)N1CCN(c2ccccc2)CC1` (configuration not stated), the inhibition is reported as 2.13%.
Molecule `Brc1ccc(/C=N/N2CCN(C3c4ccccc4-c4ccccc43)CC2)s1` has an inhibition of -17.6%.
